# Data reported in PubChem BioAssay.
# Inconclusive results are not listed. The source made the active and inactive calls. Unless noted, no stated cut-off is given here; in the data, active means inhibition above about 80%; inactive means the rest.
# Assays:
# [1] = viability loss in pontine glioma line – cell-based, SU-DIPG-XVII, MIPE5.0, CellTiter-Glo, qHTS, dose response (AID 1347060; cut-off not given, nearly all actives have AC50 up to about 26 µM;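 on AC50: cells exposed to compound for 48 hours before viability readout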); conditions: CellTiter-Glo ATP luminescence
# [2] = growth inhibition of DIPG cells – cell-based, MIPE5.0 library, qHTS (AID 1347068; cut-off not given, nearly all actives have IC50 up to about 30 µM;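 on IC50: cells exposed to compound for 48 hours before viability readout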); conditions: SU-DIPG-XXV viability
# [3] = viability loss with induced miR-34 in A549 – imaging, A549 dox-inducible miR-34, nuclei and caspase counts, primary screen (AID 1347080;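 active means compounds whose cell count with miR-34 switched on is under 0.7 times the count with it off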); conditions: A549 miR-34 inducible, Hoechst nuclei count, 48 h
# [4] = compounds altering HSF1 focus formation in cells – imaging, Selleck Cancer Library (AID 1347162; in the data active means plate-normalised HSF1 focus index below about 0.46); conditions: human cells, HSF1 nuclear foci imaging, at 10 µM; SSMD: measured here: HSF1 foci SSMD mean; cell count: measured here: cell number; plate-normalised HSF1 focus index: stronger effect = lower value
# [5] = MELAS cybrid and Rieske KO viability enhancers – cell-based, MELAS cybrids, Rieske KO mouse fibroblasts, CellTiter-Glo, primary screen (AID 1508586;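 active means mean z-score across replicates of 1.96 or higher in either the MELAS or the Rieske mutant cell line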;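 further: z relative to plate mean and SD of compound and empty wells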); conditions: low glucose
# [6] = growth inhibition, single agent or in combination, cell-based, chromothripsis tumors, cisplatin or BGB combos (AID 1671449); conditions: LFS_MB_P medulloblastoma cells;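 further: cells exposed for 96 hours; 0% = vehicle DMSO and 100% = killing by high DMSO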
# [7] = growth inhibition, single agent and combos, cell-based, chromothripsis tumors, cisplatin or BGB combos (AID 1671450); conditions: HDN33 neuroblastoma cells, stronger effect = higher value;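 further: cells exposed to compound for four days; 0% = vehicle DMSO and 100% = cell killing by high DMSO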
# [8] = growth inhibition, single agents and combos, ICB984, cell-based, cisplatin or BGB combos, synergistic combos for chromothripsis tumors (AID 1671451; call rule not given here;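 further: cells exposed for 96 hours before readout; 0% = vehicle DMSO and 100% = killing by high DMSO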); conditions: ICB984 medulloblastoma cells, drug combinations, stronger effect = higher value
# [9] = growth inhibition, single agents and combos, LFS_MB_1R, cell-based, cisplatin or BGB combos, synergistic combos for chromothripsis tumors (AID 1671452); conditions: LFS_MB_1R medulloblastoma cells, stronger effect = higher value;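 further: cells exposed for 96 hours before readout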
# [10] = growth inhibition, single agents and combos, HTB85, cell-based, BGB or cisplatin IC20 combos, synergistic combos for chromothripsis tumors (AID 1671453); conditions: HTB85 osteosarcoma cells, drug combinations, stronger effect = higher value;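 further: cells exposed for 96 hours before readout; 0% = vehicle DMSO and 100% = high DMSO killing control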
# [11] = growth inhibition, single agents and combos, CRL2098, cell-based, BGB or cisplatin IC20 combos, synergistic combos for chromothripsis tumors (AID 1671454); conditions: CRL2098 osteosarcoma cells, drug combinations, stronger effect = higher value;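 further: cells exposed for 96 h before readout; 0% = vehicle DMSO and 100% = killing by high DMSO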
# [12] = growth inhibition, single agents and combos, HD-MB03, cell-based, BGB or cisplatin IC20 combos, synergistic combos for chromothripsis tumors (AID 1671455; in the data active means inhibition above about 83%;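 further: 0% = vehicle DMSO and 100% = high DMSO as cytotoxic control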); conditions: HD-MB03 medulloblastoma cells, stronger effect = higher value
# [13] = growth inhibition, single agents and combos, UWB1.289, cell-based, BGB or cisplatin combos, synergistic combos for chromothripsis tumors (AID 1671456); conditions: UWB1.289 ovarian carcinoma cells, stronger effect = higher value;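 further: cells exposed to compound for four days; 0% = vehicle DMSO and 100% = killing by high DMSO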
# [14] = growth inhibition, single agents and combos, LFS_MB_2R, cell-based, cisplatin combos, synergistic combos for chromothripsis tumors (AID 1671457); conditions: LFS_MB_2R medulloblastoma cells, stronger effect = higher value;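 further: cells exposed to compound for four days before readout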
# [15] = growth inhibition, MDA-MB-436, cell-based, BGB or cisplatin combos, synergistic combos for chromothripsis tumors (AID 1671458; call rule not given here;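 further: cells exposed for 96 hours; 0% = vehicle DMSO and 100% = killing by high DMSO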); conditions: MDA-MB-436 breast carcinoma growth inhibition, drug combinations, stronger effect = higher value
# [16] = UWB1.289_BRCA1 ovarian cancer growth, cell-based, BGB or cisplatin combinations (AID 1671459); conditions: UWB1.289 BRCA1 ovarian carcinoma, drug combinations, stronger effect = higher value
# [17] = drug combination toxicity in non-malignant astrocytes – cell-based, BGB or cisplatin IC20 combos, cytotoxicity control for chromothriptic childhood tumor combination screen (AID 1671460); conditions: Human astrocytes, viability inhibition, drug combinations, at 0.5 µM, stronger effect = higher value;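 further: cells exposed to compounds for 96 hours before viability readout; 0% = vehicle and 100% = killing control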
# [18] = BT084 cell growth, single and combined drugs, ICGC_MB145, cisplatin and BGB IC40 combos (AID 1671461); conditions: BT084 medulloblastoma cells, drug combinations, stronger effect = higher value;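 further: cells exposed to drugs for 96 hours; 0% = vehicle DMSO and 100% = high DMSO full killing control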
# [19] = RCMB18 cell growth, single agent and combined, cisplatin and BGB IC40 combos (AID 1671462); conditions: RCMB18 medulloblastoma cells, stronger effect = higher value;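 further: cells exposed to compound for four days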
# [20] = CRL1545 cell growth, single agent and combined, cisplatin and BGB IC20 combos (AID 1671464); conditions: CRL1545 osteosarcoma cells, stronger effect = higher value;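 further: cells exposed to compound for 96 hours before readout; 0% = vehicle DMSO and 100% = high DMSO killing control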
# [21] = JHH-DIPG-1 glioma cell viability, MIPE5.0 library, CellTiter-Glo luminescence, qHTS (AID 1347067; cut-off not given, nearly all actives have AC50 up to about 26 µM;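 further: cells exposed to compound for 48 hours before readout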); conditions: JHH-DIPG-1 glioma viability, CellTiter-Glo ATP luminescence
# [22] = stronger effect = lower value, cell number ratio, induced over uninduced
# [23] = measured here: relative caspase fold change +Dox/-Dox
# [24] = measured here: total cells with miR-34 induction, stronger effect = lower value
# [25] = measured here: total cells without miR-34 induction
# [26] = MELAS cybrid survival, CellTiter-Glo 48 h, stronger effect = higher value
# [27] = Rieske KO mouse fibroblast survival, CellTiter-Glo 72 h
# [28] = measured here: combination with BGB IC40, at 0.05 µM
# [29] = measured here: with BGB IC20 combination, at 0.5 µM
# [30] = measured here: with cisplatin IC20 combination, at 0.5 µM
# [31] = measured here: combination with cisplatin, at 0.5 µM
# [32] = measured here: combination with cisplatin, at 5 µM
smiles,measurement,setting,value
Nc1nc(OCc2cc(Br)cs2)c2[nH]cnc2n1,outcome,[1],inactive
same,outcome,[2],inactive
same,fold change,[3]; [22],0.799 (inactive)
same,fold change,[3]; [23],0.415
same,cell count,[3]; [24],7150
same,cell count,[3]; [25],8940
same,SSMD,[4],3.47
same,cell count,[4],6820
same,plate-normalised HSF1 focus index,[4],1.21 (inactive)
same,z-score,[5]; [26],-0.686 (inactive)
same,z-score,[5]; [27],-2.22
same,inhibition,"[6]; at 0.5 µM, stronger effect = higher value",-8.6% (inactive)
same,inhibition,"[6]; measured here: combination with BGB IC20, at 0.005 µM",6.06%
same,inhibition,"[6]; measured here: combination with BGB IC40, at 0.005 µM",-17.9%
same,inhibition,[6]; [28],-7.49%
same,inhibition,"[6]; measured here: combination with cisplatin, at 0.5 µM, stronger effect = higher value",-32.7%
same,inhibition,"[6]; measured here: combination with cisplatin, at 5 µM, stronger effect = higher value",3.43%
same,inhibition,"[7]; BGB combo, at 5 µM",-14.7%
same,inhibition,[7]; at 0.5 µM,-12.4% (inactive)
same,inhibition,"[7]; cisplatin combo, at 5 µM",-19.8%
same,inhibition,[7]; [29],-15.1%
same,inhibition,[7]; [30],-16.6%
same,inhibition,"[7]; single agent, at 5 µM",-22.4%
same,inhibition,"[8]; BGB IC20 combo, at 0.005 µM",-4.27%
same,inhibition,"[8]; BGB IC40 combo, at 0.005 µM",-37.5%
same,inhibition,"[8]; BGB IC40 combo, at 0.05 µM",-11.8%
same,inhibition,[8]; at 0.5 µM,-22.3% (inactive)
same,inhibition,"[8]; cisplatin combo, at 0.05 µM",-16.3%
same,inhibition,"[8]; cisplatin combo, at 0.5 µM",-26.5%
same,inhibition,"[8]; cisplatin combo, at 5 µM",-13.8%
same,inhibition,"[8]; measured here: 5 uM single agent, at 5 µM",4.33%
same,inhibition,[9]; at 0.5 µM,-20.5% (inactive)
same,inhibition,[9]; [28],-27%
same,inhibition,[9]; [31],-33.3%
same,inhibition,[9]; [32],-35.3%
same,inhibition,[10]; at 0.5 µM,-18.8% (inactive)
same,inhibition,"[10]; measured here: with BGB IC20, at 0.5 µM",-10.7%
same,inhibition,"[10]; measured here: with BGB IC20, at 5 µM",-21.3%
same,inhibition,"[10]; measured here: with cisplatin IC20, at 0.5 µM",-23.3%
same,inhibition,"[10]; measured here: with cisplatin IC20, at 5 µM",-10.7%
same,inhibition,"[10]; single agent, at 5 µM",-17.4%
same,inhibition,[11]; at 0.5 µM,-32.8% (inactive)
same,inhibition,"[11]; measured here: combination with BGB at IC20, at 0.5 µM",-25.4%
same,inhibition,"[11]; measured here: combination with cisplatin at IC20, at 0.5 µM",-22.4%
same,inhibition,[12]; at 0.5 µM,-4.96% (inactive)
same,inhibition,"[12]; measured here: combo with BGB at IC20, at 0.5 µM",-7.38%
same,inhibition,"[12]; measured here: combo with cisplatin at IC20, at 0.5 µM",-2.87%
same,inhibition,[13]; at 0.5 µM,7.84% (inactive)
same,inhibition,"[13]; measured here: inhibition with BGB combination, at 0.05 µM",-1.57%
same,inhibition,"[13]; measured here: inhibition with cisplatin combination, at 0.05 µM",-17.8%
same,inhibition,[14]; at 0.5 µM,18.8% (inactive)
same,inhibition,[14]; [31],-4.84%
same,inhibition,[14]; [32],6.55%
same,inhibition,[15]; at 0.5 µM,-3.23% (inactive)
same,inhibition,"[15]; measured here: BGB combination, at 0.5 µM",4.51%
same,inhibition,"[15]; measured here: BGB combination, at 5 µM",3.71%
same,inhibition,"[15]; measured here: cisplatin combination, at 0.5 µM",-3.58%
same,inhibition,"[15]; measured here: cisplatin combination, at 5 µM",5.35%
same,inhibition,"[16]; BGB combination, concentration series, at 5 µM",-10.7%
same,inhibition,[16]; at 0.5 µM,-6.34% (inactive)
same,inhibition,"[16]; cisplatin combination, concentration series, at 5 µM",8.18%
same,inhibition,[17],-4.57% (inactive)
same,inhibition,[17]; measured here: combo with BGB IC20,2.71%
same,inhibition,[17]; measured here: combo with cisplatin IC20,-8.58%
same,inhibition,[18]; at 0.5 µM,-0.821% (inactive)
same,inhibition,"[18]; cisplatin combination, at 0.5 µM",-10.5%
same,inhibition,"[18]; cisplatin combination, at 5 µM",2.83%
same,inhibition,"[18]; measured here: BGB IC40 combination 0.05 uM, at 0.05 µM",-9.82%
same,inhibition,"[18]; single agent, at 5 µM",4.08%
same,inhibition,[19]; at 0.5 µM,-7.44% (inactive)
same,inhibition,"[19]; cisplatin combo, at 5 µM",-2.67%
same,inhibition,"[19]; measured here: BGB IC40 combination, at 0.05 µM",1.72%
same,inhibition,[19]; [31],-25.9%
same,inhibition,"[19]; single agent, at 5 µM",-0.712%
same,inhibition,[20]; at 0.5 µM,-8.12% (inactive)
same,inhibition,[20]; [29],-32.5%
same,inhibition,[20]; [30],4.06%
same,inhibition,"[20]; single agent, at 0.05 µM",5.05%
same,inhibition,"[20]; single agent, at 5 µM",-19.6%
N#Cc1cc2cc(CN3CCC(Nc4ncnc5sc(CC(F)(F)F)cc45)CC3)c(O)cc2n1Cc1cn[nH]c1,AC50,[1],29.5 µM (active)
same,IC50,[2],20.9 µM (active)
CN1C[C@@H]2c3ccccc3Oc3ccc(Cl)cc3[C@H]2C1,outcome,[1],inactive
same,outcome,[21],inactive
same,outcome,[2],inactive
same,fold change,[3]; [22],0.885 (inactive)
same,fold change,[3]; [23],1.23
same,cell count,[3]; [24],6350
same,cell count,[3]; [25],7170
same,z-score,[5]; [26],-0.348 (inactive)
same,z-score,[5]; [27],0.514
NC(=O)C1=C(O)[C@@]2(O)C(=O)C3=C(O)c4c(O)cccc4C[C@H]3C[C@H]2CC1=O,AC50,[1],18.6 µM (active)
same,AC50,[21],14.8 µM (active)
same,outcome,[2],inactive
